PubChem BioAssay (NCATS)
Results filed as inconclusive are left out. Values without a mark were called inactive. Calls of active or inactive are those of the source. Calls come from the whole dose curve; as a rule, active = well fitted inhibition curve with a large enough effect; inconclusive = small, poorly fitted or top-dose-only effect; inactive = flat fitted curve, though single readings scatter.

Assay: P-glycoprotein substrates identified in KB-8-5-11 adenocarcinoma cell line, qHTS therapeutic library screen (AID 1346987); note: nearly all actives have a fitted effect of over 65% in size
Settings: KB-8-5-11 (P-gp overexpressing) viability, CellTiter-Glo, 72 h; series mostly up to 44.5 µM; activity change, negative = cytotoxicity: at the top concentration
Outline: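 In this qHTS, P-gp-rich KB-8-5-11 cells received library compounds across a concentration range. Viability was quantified by luminescence after 72 h at 37 degree C.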
% is set by controls: 0 for no effect and ±100 for the full control effect; potency is the fitted concentration of half-maximal effect.

| Structure (SMILES) | Potency | outcome | activity change, negative = cytotoxicity |
| --- | --- | --- | --- |
| O=C(c1cn(Cc2cncn2Cc2ccc(Br)cc2)cc1-c1cccc2ccccc12)N1CCOCC1 | 4.11 µM (active) |  |  |
| COc1cc(O)cc(C)c1C(=O)OC1C(CO)OC(OC2C(O)C(O)C(O)C(O)C2O)C(O)C1O (stereo not drawn) |  | inactive [at 17.3 µM] |  |
| c1ccc(N2CCN(CCc3nn[nH]n3)CC2)cc1 |  |  | -6.1% |
| C[C@@H]1C(=O)O[C@H]2C[C@]34[C@H]5C[C@@H](C(C)(C)C)[C@]36[C@@H](OC(=O)[C@H]6O)O[C@]4(C(=O)O5)[C@]21O |  |  | 3.36% [at 17.3 µM] |
| O=C(O)c1cc2cccc([N+](=O)[O-])c2[nH]1 |  | inactive |  |
| CCc1c(C)nc2c(-c3cnn(-c4cc(CO)ccn4)c3)c[nH]n2c1=O |  |  | 8.59% |
| CC1(C)CC(=O)C2=C(C1)NC(=S)NC2c1cccc(O)c1 (stereo not drawn) | 5.8 µM (active) |  |  |
| CC12CCC(OC3OC(CO)C(O)C(OC4OC(CO)C(O)C(O)C4O)C3O)CC1CCC1C2CCC2(C)/C(=C3/COC(=O)C3)CCC12O (stereo not drawn) |  |  | 4.78% [at 17.3 µM] |
| Cn1cncc1C(N)(c1ccc(Cl)cc1)c1ccc2c(c1)c(-c1cccc(Cl)c1)cc(=O)n2C (stereo not drawn) | 3.26 µM (active) |  |  |
| CS(=O)(=O)N1CCC(NC(=O)c2[nH]ncc2NC(=O)c2c(Cl)cccc2Cl)CC1 | 9.2 µM (active) |  |  |
| CC(C)[C@@H]1C(=O)N(S(C)(=O)=O)[C@@H]2CCN(C(=O)/C=C/CN3CCCCC3)[C@H]21 |  |  | 5.64% |
| COc1cc2c(c(OC)c1CC=C(C)C)C[C@H](c1ccc(O)cc1O)CO2 |  |  | 5.13% |
| O=C1CCC(c2ccccc2)(C2CCN(Cc3ccc(I)cc3)CC2)C(=O)N1 (stereo not drawn) |  |  | -7.06% |
| CCCNc1ccc2ncc(-c3ccc4[nH]ncc4c3)n2n1 | 3.66 µM (active) |  |  |
| OC[C@H]1O[C@@H](OCCc2ccc(O)cc2)[C@H](O[C@@H]2OC[C@](O)(CO)[C@H]2O)[C@@H](O)[C@@H]1O |  | inactive [at 17.3 µM] |  |
| C=CC(C)(C)c1[nH]c2cc3c(cc2c1CC1NC(=O)C2CCCN2C1=O)C=CC(C)(C)O3 (stereo not drawn) |  |  | 7.25% [at 17.3 µM] |
| C=CC/C=C\C/C=C\CCCCCCCc1cccc(O)c1C(=O)O |  | inactive |  |

| Structure (SMILES) | Potency | outcome | activity change, negative = cytotoxicity |
| --- | --- | --- | --- |
| Cc1cc(NC(=O)Nc2ccc(F)c(F)c2)n(-c2ccccc2)n1 |  |  | -10.9% |
| CC1=CC(=O)CC(C)(CO)C1(O)/C=C/C(C)O[C@@H]1O[C@H](CO)[C@@H](O)[C@H](O)[C@H]1O (stereo partly drawn) |  |  | 3.58% [at 17.3 µM] |
| COC(=O)CCC(=O)OC[C@]1(C)CCC[C@@]2(C)C3CC[C@]4(C)C=CC3(CCC12)C4 (stereo partly drawn) |  | inactive [at 17.3 µM] |  |
| CCOC(=O)c1sc(NC(=O)[C@H](C(C)C)n2c(=O)[nH]c3ccccc3c2=O)nc1C |  |  | -7.48% |
| CC(C)(O)CC(CO)NC(=O)CC(O)CC(=O)Cc1ccccc1 (stereo not drawn) |  | inactive |  |
| CC1=CC(=O)CC(C)(C)[C@@]1(O)CC[C@@H](C)O[C@@H]1O[C@H](CO)[C@@H](O)[C@H](O)[C@H]1O |  |  | -3.96% |
| COc1cc(C(=O)NC2CCN(C)CC2)c(F)cc1Nc1ncc2c(n1)N(C1CCCC1)CC(F)(F)C(=O)N2C | 0.0517 µM (active) |  |  |
| CC(C)C[C@H](CC(=O)NO)C(=O)N[C@@H](Cc1ccc2ccccc2c1)C(=O)N[C@@H](C)C(=O)NCCN |  |  | 3.9% |
| C[C@@H](Oc1cc(-n2cnc3ccc(OC4CCN(C)CC4)cc32)sc1C(N)=O)c1ccccc1C(F)(F)F | 0.206 µM (active) |  |  |
| c1cc(OCCCN2CCCCC2)ccc1CN1CCCCC1 |  |  | -19.2% |
| CC(NC(=O)CCc1nc2ccccc2c(=O)[nH]1)c1ccccc1 (stereo not drawn) |  |  | -4.85% |
| CC1(C)CCC2(C(=O)OC3OC(CO)C(O)C(O)C3O)CCC3(C)C(=CCC4C5(C)CCC(OC6OC(C(=O)O)C(OC7OC(CO)C(O)C(O)C7O)C(OC7OC(CO)C(O)C(O)C7O)C6O)C(C)(C)C5CCC43C)C2C1 (stereo not drawn) |  |  | 4.92% [at 9.29 µM] |
| CC(C)=CCC[C@](C)(O[C@@H]1O[C@H](CO[C@@H]2O[C@H](CO)[C@@H](O)[C@H](O)[C@H]2O)[C@@H](O)[C@H](O)[C@H]1O)C1CC[C@]2(C)[C@@H]1[C@H](O)CC1[C@@]3(C)CC[C@H](O[C@@H]4O[C@H](CO)[C@@H](O)[C@H](O)[C@H]4O[C@@H]4O[C@H](CO)[C@@H](O)[C@H](O)[C@H]4O)C(C)(C)[C@@H]3CC[C@]12C (stereo partly drawn) |  |  | -1.53% [at 9.29 µM] |
| CN(C)C1CCN(C(=O)c2ccc(NC(=O)Nc3ccc(-c4nc(N5CCOCC5)nc(N5CCOCC5)n4)cc3)cc2)CC1 |  |  | -11.8% |
| CC(C)c1c2cc(-c3ccnc(NC4CCC(NC5CCOCC5)CC4)n3)ccc2nn1C (stereo not drawn) | 1.84 µM (active) |  |  |
| C#CCN(Cc1cc2c(=O)[nH]c(C)nc2cc1Br)c1ccc(C(=O)NCc2cccnc2)cc1 | 0.259 µM (active) |  |  |
